Compounds with a hit are over-represented: about 7.9% of the library has one in this group of screens.
KB-V1 cytotox – kills drug-selected multidrug resistant KB-V1 cells | AID 1347076 | hit rate 3.4% among 400,000 | KB-V1 MDR cells viability, CellTiter-Glo, 72 h | Potency, µM (doses to about 46.1 µM), most hits filed as cytotoxic; note: % is set by controls: 0 for no effect and ±100 for the full control effect; nearly all actives have a fitted effect of over 60% in size
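Luminescent ATP read-out (CellTiter-Glo, 10 min) measures survival of drug-selected KB-V1 MDR cells after 72 h, 37 degrees C compound exposure. Medium: phenol-red-free DMEM, 10% FBS. Values from fitted concentration-response curves.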
MCF10A rereplic – induces DNA re-replication in MCF 10a normal breast cells | MCF 10A DNA re-replication, Hoechst nuclear intensity, 48 h | Potency, µM (series often up to 46.1 µM), for the others: at the top dose activity, positive = re-replication, usual class: activators | hit rate 2.9% among 350,000; note: % of control where 0% means no effect; nearly all actives have a fitted effect of over 50% in size
KB-3-1 tox – kills parental KB-3-1 adenocarcinoma cells | AID 1347075 | hit rate 1.4% among 400,000 | KB-3-1 viability, CellTiter-Glo ATP luminescence, 72 h | Potency, µM (top dose mostly 46.1 µM), hits mostly cytotoxic; note: % is set by controls: 0 for no effect and ±100 for the full control effect; nearly all actives have a fitted effect of over 60% in size
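Cells are dispensed, compounds pinned in, plates held at 37 °C for 72 h, then CellTiter-Glo is added and luminescence read after 10 minutes. Cell line: parental KB-3-1 in phenol-red-free DMEM, 10% FBS.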
HT1080 IDH1KD tx – toxicity to HT-1080 IDH1 knockdown cells (counter line). hit rate 2% among 360,000. Potency, µM (titrated, usually from 46.1 µM), inactives show top-dose activity, negative = toxicity, usual class: cytotoxic. HT-1080 IDH1 knockdown viability, ATP luminescence, 48 h;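 note: 0% = DMSO wells and -100% = cell-free medium wells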
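Cytotoxicity counter-line: IDH1KD HT-1080, 48 h, CellTiter-Glo. Curves classed by r2, magnitude and activity.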
SW480 rerep – inducers of DNA re-replication in SW480 colon cancer cells; Potency, µM (highest dose often 46.1 µM), for the others: at the highest dose re-replication activation, most hits filed as activators; AID 624297; SW480 DNA re-replication, Hoechst DNA content imaging, 48 h; hit rate 1.8% among 340,000; note: % of control where 0% means no effect; nearly all actives have a fitted effect of over 55% in size
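Image-based DNA-content assay: after two days of treatment, nuclei were labelled with the DNA dye Hoechst and imaged, and hits were compounds raising the count of nuclei showing high fluorescence intensity.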
HT1080NT lethal – kills 2HG-producing HT-1080-NT fibrosarcoma cells | Potency, µM (highest dose often 46.1 µM), for inactives: at the highest dose activity, negative = less viability, most hits filed as cytotoxic | hit rate 1.6% among 360,000 | HT-1080-NT fibrosarcoma viability, CellTiter-Glo ATP luminescence, 48 h;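 note: NT is the 2HG producing partner of a matched IDH1 knockdown line; 0% = DMSO-treated cells and -100% = media-only wells without cells; nearly all actives have a fitted effect of over 55% in size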
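HT-1080-NT; 750 cells/well; 5% FBS RPMI; 48 h compound, 37 degrees C; CellTiter-Glo luminescence; curve fitting and curve-class assignment.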
An asterisk follows results filed as active; i = inactive; ? = inconclusive; . = not tested or not shown; [ ] = another dose, or the depositor's remark. Calls come from the whole dose curve; as a rule, active = well fitted curve in the direction sought with a large enough effect; inconclusive = small, poorly fitted or top-dose-only effect, or another doubt; inactive = no such curve, though single readings can be large; an effect the other way counts as inactive or inconclusive. Potency is the fitted concentration of half-maximal effect.

SMILES	KB-V1 cytotox	MCF10A rereplic	KB-3-1 tox	HT1080 IDH1KD tx	SW480 rerep	HT1080NT lethal
c1ccc(-c2nc(NCC3CCCO3)c3oc4ccccc4c3n2)cc1 (centres undefined)	3.7µM*	?	i	-4%	-4%	-15%
O=C(/C=C/c1cccnc1)c1ccc(NC(=O)c2cccc(Br)c2)cc1	7.9µM*	2%	?	-15%	2%	-13%
Brc1ccc2[nH]c3c(NCc4ccccn4)ncnc3c2c1	?	12%	i	16µM*	0%	?
COc1ccc(CCNC(=O)CSc2nnc(-c3ccccc3)o2)cc1OC	21µM*	0%	i	2%	-12%	-7%
COc1ccc(/C=N\NC(=O)c2ccc(-c3ccccc3)cc2)c(OC)c1OC	i	-3%	i	7%	15%	-8%
COc1ccc(C2=CCCC2)c(OC)c1	i	12%	i	?	4%	10%
Cc1ccc2c(CN(C)Cc3ccc(OC(F)F)cc3)cc(=O)oc2c1C	16µM*	15%	?	-15%	-13%	-2%
CC(=O)Nc1ccc(OCC(O)CN2CCN(c3cc(Cl)ccc3C)CC2)cc1 (centres undefined)	4.1µM*	?	?	?	23%	?
CSc1nc(-c2ccc(Cl)cc2)c(C#N)c(=O)n1C	i	0%	i	3%	0%	5%
COc1cccc(-n2nnnc2SCC(=O)N2CCCc3ccccc32)c1	i	?	i	5%	12µM*	-9%
CSc1nnc2c3cc(F)ccc3n(Cc3ccccc3)c2n1	?	0%	i	-3%	-2%	-2%
CCOC(=O)/C(C#N)=C/c1ccc(-c2ccc(C)cc2)o1	?	.	i	.	.	.
CC(=O)N1NC(=Nc2ccccc2)SC1(C)C	18µM*	11%	i	-11%	-3%	0%
Cn1c(=O)oc2cc(S(=O)(=O)N3CCC(C(=O)NCc4ccccc4Cl)CC3)ccc21	i	2%	i	3%	1%	4%
CCN(c1ccccc1)S(=O)(=O)c1ccc(C(=O)Nc2nnc(-c3ccco3)o2)cc1	i	8%	i	?	23µM*	?
Cc1cc(C)n2nc(CC#N)c(C#N)c2n1	?	1%	i	28%	2%	15%
CN(Cc1ccccc1)c1nc(N)c([N+](=O)[O-])c(NCc2ccccc2)n1	18µM*	?	?	?	-2%	?
CSc1ccccc1OCc1cc(C(=O)N(C)Cc2ccc(C)o2)no1	i	10%	i	1%	?	-1%
CC1Sc2ccc(S(=O)(=O)N3CCC(C(=O)Nc4ccc(Cl)cc4)CC3)cc2NC1=O (centres undefined)	?	?	?	?	7%	21µM*
Cc1ccc(S(=O)(=O)N2CCCCC2)cc1NC(=O)CSc1nnc(N)s1	i	0.58µM*	i	0%	-1%	1%
C[C@H](NCCc1ccc(O)cc1)[C@@H](O)c1ccc(O)cc1	.	-1%	.	.	2%	.
Cc1ccc(C(=O)/C=C/c2ccc(F)cc2)o1	i	?	i	?	?	?
CN(C)S(=O)(=O)c1cccc(C(=O)Nc2cc3c(cc2C(=O)O)OCCCO3)c1	i	1%	i	9%	1%	16%
COC(=O)C1=CN(C(C)c2ccccc2)C=C(C(=O)OC)C1c1cc(OC)c(OC)c(OC)c1 (centres undefined)	i	?	i	-14%	21µM*	-26%
CCC/C(O)=C1\C(=O)CC(c2ccccc2)CC1=NCCc1c(C)[nH]c2ccccc12 (centres undefined)	i	2%	i	-8%	3%	8%
COc1ccc(-n2nnnc2SCC(=O)c2ccc3c(c2)OCCO3)c(OC)c1	9.2µM*	-1%	i	23%	2%	7%
Cc1ccc(NC(=S)N2CCN(Cc3ccc4c(c3)OCO4)CC2)c(C)c1	i	?	i	-8%	1%[9.22 µM]	-5%
O=C1C(NS(=O)(=O)c2cccs2)=C(N2CCOCC2)C(=O)c2ccccc21	i	-4%	i	?	-6%	?
Cc1ccc(-c2cc(-c3ccccc3[N+](=O)[O-])[nH]n2)c(O)c1	i	-2%	i	?	26%	-14%

Screens from PubChem.
